# The list is not random: actives were taken first. Their share in the collection is about 12%.
# ROMK primary – ROMK potassium channel modulators, primary screen, cell-based, thallium flux, MLSMR library; actives 2% (n = 130,000); ATP-sensitive inward rectifier potassium channel 1 (Homo sapiens), P48048; Tet-inducible ROMK, thallium flux fluorescence; actives lie on both sides; B-score at 10 µM;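 active means signal ratio slope over the read window, or its plate-corrected B-score, at least 3 SD from the plate mean, either direction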;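 further: B-score of the F/F0 ratio slope over 7 to 12 s after thallium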
# L major viab – Leishmania major promastigote growth inhibition, primary screen; inhibition, % at 10 µM; actives 9% (n = 200,000); AID 1063, 2008; Leishmania major promastigotes, resazurin fluorescence viability; in the data active means inhibition above about 50%;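 further: promastigotes grown with compound for 44 hours at 28 °C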
# KCC2 mod – KCC2 cotransporter modulators, thallium flux, primary screen, cell-based, HEK293 KCC2, FluoZin-2 fluorescence, MLSMR; Solute carrier family 12 member 5 (Homo sapiens), Q9H2X9; KCC2 cells, thallium flux FluoZin-2 fluorescence; B-score of Tl+ flux slope (higher = more flux/activation; lower = inhibition) at 10 µM; actives 2.2% (n = 190,000); AID 1456, 2008;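 active means thallium flux slope and its plate-corrected score both differing from the plate sample mean at a set confidence after two filtering rounds, in either direction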;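 further: slope of fluorescence scaled to starting intensity during 10 to 20 s after thallium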
# Target sequence (Q9H2X9 whole entry, looked up): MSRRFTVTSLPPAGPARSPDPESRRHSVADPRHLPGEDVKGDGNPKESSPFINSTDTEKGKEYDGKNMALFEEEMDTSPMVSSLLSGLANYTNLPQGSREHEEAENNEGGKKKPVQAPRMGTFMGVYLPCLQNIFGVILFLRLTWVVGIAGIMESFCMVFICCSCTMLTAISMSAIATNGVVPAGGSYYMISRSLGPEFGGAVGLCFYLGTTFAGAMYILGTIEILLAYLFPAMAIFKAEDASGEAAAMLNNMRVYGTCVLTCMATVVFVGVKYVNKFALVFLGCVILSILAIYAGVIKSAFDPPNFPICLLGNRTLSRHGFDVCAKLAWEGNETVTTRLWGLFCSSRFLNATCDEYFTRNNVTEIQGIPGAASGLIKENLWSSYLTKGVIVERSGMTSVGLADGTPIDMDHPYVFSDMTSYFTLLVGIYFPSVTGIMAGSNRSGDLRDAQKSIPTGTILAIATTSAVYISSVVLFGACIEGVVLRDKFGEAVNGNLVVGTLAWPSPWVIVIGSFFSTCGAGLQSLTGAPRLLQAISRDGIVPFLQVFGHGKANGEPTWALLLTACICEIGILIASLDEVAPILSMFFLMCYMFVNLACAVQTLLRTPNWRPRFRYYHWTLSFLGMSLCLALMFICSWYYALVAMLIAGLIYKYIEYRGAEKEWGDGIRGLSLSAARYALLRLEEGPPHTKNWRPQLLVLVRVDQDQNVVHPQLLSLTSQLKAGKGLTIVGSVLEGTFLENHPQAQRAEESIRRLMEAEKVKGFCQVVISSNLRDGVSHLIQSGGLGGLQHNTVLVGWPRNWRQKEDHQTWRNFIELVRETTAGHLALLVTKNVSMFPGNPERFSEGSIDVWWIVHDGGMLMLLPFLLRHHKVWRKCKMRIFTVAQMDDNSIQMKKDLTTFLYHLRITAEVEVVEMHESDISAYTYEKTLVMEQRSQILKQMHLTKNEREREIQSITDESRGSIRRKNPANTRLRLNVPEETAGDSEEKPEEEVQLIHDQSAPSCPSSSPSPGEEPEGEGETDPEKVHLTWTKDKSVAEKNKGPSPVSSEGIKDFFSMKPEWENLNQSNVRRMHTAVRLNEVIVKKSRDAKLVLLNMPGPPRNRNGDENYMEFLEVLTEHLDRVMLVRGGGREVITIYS
# WT yeast gro inh – growth inhibition of WT strain, primary screen, mitochondrial fusion inhibitor project, WT and mutant strains, chemical genetic | AID 1362, 2008 | inhibition, % at 10 µM | actives 2.1% (n = 190,000) | mitochondrial fusion phenotypic screen; in the data active means inhibition above about 58%; tested in S. cerevisiae
# Calpain2 inh – inhibitors of pig calpain II, primary screen, biochemical, fluorogenic peptide substrate, 1536-well; purified calpain II, 30 min; inhibition, % at 16 µM; actives 0.37% (n = 220,000); AID 1236, 2008;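 active means inhibition above about 50%, limit read from the data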
# ROMK hit retest – ROMK channel modulator hit retest, confirmation, cell-based, thallium flux, duplicate, resupplied hits; fluorescence ratio; active compounds read low; shares compounds with ROMK primary; AID 1917, 2009; actives 54% (n = 3,000); normalized thallium flux (F/F0 slope) at 10 µM;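 active means Flux at 10 µM at least 3 SD below or above vehicle control mean in one or both replicates; inconclusive means no clear call, values can overlap the other calls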
# Numbers without * were called inactive; i = inactive; ? = inconclusive; . = not tested or not shown.
SMILES,ROMK primary,L major viab,KCC2 mod,WT yeast gro inh,Calpain2 inh,ROMK hit retest
CCOc1ccc2nc(NC(=O)COc3ccc(N(C)S(=O)(=O)c4ccc(C)cc4)cc3)sc2c1,.,.,1.6,.,-33,.
O=[N+]([O-])c1nn(-c2ccccc2)n(O)c1=NC1CCN(Cc2ccccc2)CC1,1.2,42,-0.36,-16,-7,.
CCOC(=O)N1CCC(NC(=O)C2CCN(S(=O)(=O)c3ccc4c(c3)oc(=O)n4C)CC2)CC1,.,0,0.31,-13,-40,.
COc1cc(/C=C2\C(=N)N3N=CSC3=NC2=O)cc(Br)c1OC(=O)c1ccco1,-10*,-4,-2.8,-14,17,0.032*
C=CCOC(=O)C1=C(C)OC(N)=C(C#N)C1c1ccc2c(c1)OCO2 (centres undefined),-3.2*,5,-2.1,-1,-10,0.085*
COc1ccc(CNC(=O)c2cc(-c3cc(C)cc(C)c3O)n[nH]2)cc1,.,.,1.2,.,-30,.
Cc1nc(-c2cc(C#N)c(Sc3ccc(Cl)cc3Cl)nc2C)cs1,.,.,0.096,.,5,.
CSc1ccc(/C=C(\C#N)C(=O)NC2CCCCC2)cc1,-2.5*,-1,-0.53,-25,-16,0.054*
COc1ccc(S(=O)(=O)NCC(c2cccnc2)N2CCN(c3ccc(F)cc3)CC2)cc1C (centres undefined),-3.8*,96*,-0.96,7,3,0.074
c1ccc(-c2cn(-c3ccccc3)c3[n+]2CCCS3)cc1,.,.,0.12,.,-2,.
Cc1ccc(Cn2c(=N)n(CC(O)COc3ccccc3)c3ccccc32)cc1 (centres undefined),-4.1*,101*,0.18,33,8,0.049*
COC(=O)c1ccc(/C=C(\C#N)C(=O)NC(C)c2ccccc2)cc1 (centres undefined),.,99*,0.27,40,19,0.049*
Cc1cc(Cl)n2c(nc3ccccc32)c1C#N,-5*,100*,-1.8,10,-370,0.036*
Cc1ccc(NC(=O)/C(C#N)=C(\N)C(Cl)(Cl)Cl)nc1,-5.5*,100*,0.27,-23,-5,0.035*
O=C(COc1ccccc1CNCc1ccccc1)Nc1ccccc1,-2.4*,38,-3.1,-2,-18,0.056*
CC(C)[C@H](NC(=O)NCc1ccc(F)cc1)C(=O)O,.,.,0.57,.,3,.
Cc1ccc(-c2c[n+](CC(=O)Nc3ccccc3C)c3n2CCC3)cc1,-0.95,.,1,.,-4,.
COc1cccc(-n2cnc(=O)c3cccnc32)c1,.,-6,0.29,-20,-9,.
COc1ccc(CNCCC(c2ccc(F)cc2)c2ccc(OC)cc2)cc1 (centres undefined),-4.2*,100*,-0.23,75,-8,0.053*
COc1cc(/C=N/N2CCOCC2)ccc1OCc1ccc(Cl)cc1,-2.4,-11,-0.88,14,-6,.
CCOc1ccccc1-c1nc(SCC(=O)O)n[nH]1,0.76,-6,0.057,-5,11,.
CCOC(=O)C1=C(N)OC2=C(C(=O)CC(C)(C)C2)C1c1cc(CSc2nnnn2C)cs1 (centres undefined),-4.1*,10,-0.41,-2,27,?
COc1ccc(CCC(C)NC2C3CC4CC(C3)CC2C4)cc1 (centres undefined),.,14,0.5,19,4,0.057*
O=C1Oc2ccccc2C(=O)/C1=C\N1CCN(c2ccccc2)CC1,0.62,1,-1.1,-6,-3,.
Cc1nccn1CC(O)COc1ccccc1 (centres undefined),0.32,-6,0.35,10,13,.
SMILES,ROMK primary,L major viab,KCC2 mod,WT yeast gro inh,Calpain2 inh,ROMK hit retest
Cc1ccc(C(=O)COc2nc(C)nc3ccccc23)cc1,0.77,-7,-0.67,-3,40,.
CC(=O)c1c(C)[nH]c(C(=O)OCCCCN2C(=O)c3ccccc3C2=O)c1C,.,4,-0.92,1,3,0.061*
Cc1ccc(NC(=O)C2CCN(S(C)(=O)=O)CC2)cc1C,1.6*,-3,0.062,1,8,0.077
CCOC(=O)c1[nH]c2ccccc2c1NC(=S)Nc1cccc(C)c1,-0.14,-6,1.8,-9,-7,0.077
Cc1ccccc1C(=O)Nc1ccc(-c2nnc(SC(C)C(=O)O)n2C)cc1 (centres undefined),.,.,-0.42,.,16,0.079
COc1ccc(-c2[nH]ncc2CN(C)Cc2ccccn2)c(OC)c1,0.61,-1,-0.1,-6,-11,.
COc1ccccc1OCCOCCOc1ccc(C)cc1Br,.,33,-0.54,29,19,.
Cc1cc(Cl)n2ncc(-c3ccccc3)c2n1,.,.,-3.2,.,-17,0.063*
CCOC(=O)c1cnc2ccc(OCC)cc2c1NCc1cccnc1,3.7*,65*,-2.1,2,-18,0.089
CCOC(=O)c1nc2sc3c(c2c(=O)n1C(C)C(=O)OCC)CCCC3 (centres undefined),.,-5,-1.1,-7,i,.
CC(C)c1ccc(OCC(=O)N(c2ccccn2)C2CCCCC2)cc1,-2.6*,11,-1.5,36,12,0.055*
Oc1c(Cl)cc(Cl)cc1/C=N/c1nccs1,3.1*,-1,0.12,-16,-55,0.1*
COc1ccc(N2CCN(S(=O)(=O)c3ccc(C(=O)NCc4ccco4)cc3)CC2)cc1,.,0,1,12,11,.
CN1c2ccccc2C(C)(C)C12C=Nc1c(ccc3ccccc13)O2 (centres undefined),.,5,-0.19,25,11,.
N#CC(C#N)=C1C=CC=CN1/C(=C\c1ccccc1)C(=O)c1cccs1,.,7,-0.82,-7,-106,0.057*
NC(=O)NC(=O)COC(=O)c1ccc(Cl)c(S(=O)(=O)N(Cc2ccccc2)c2ccc(Cl)cc2)c1,-0.63,1,-0.67,31,-27,.
CCOC(=O)Cc1csc(NC(=O)CSc2ncnc3c2cnn3-c2ccccc2Cl)n1,.,13,-2.8,17,5,0.054*
CN1CCC(NC(=O)c2cccs2)CC1,.,-9,0.89,4,7,0.075
O=C(COC(=O)c1cc(-c2ccc(F)cc2)nc2ccccc12)NCC1CCCO1 (centres undefined),-4.4*,-1,-0.69,9,13,0.066*
Cc1cc(C)cc(C(=O)NCC(=O)OCC(=O)N(C)C2CCS(=O)(=O)C2)c1 (centres undefined),0.57,-3,-0.25,-2,45,.
O=C(/C=C/c1ccco1)NCC(=O)N/N=C/c1ccc([N+](=O)[O-])cc1,-0.55,-2,-0.021,-23,-72,.
CC1CCN(C(=O)CSCC(=O)Nc2nc(-c3cccs3)cs2)CC1,.,-6,2.7,8,11,0.065*
CCC1Oc2ccc(C)cc2N(CC(=O)N(Cc2ccc(C)o2)C2CC(C)(C)NC(C)(C)C2)C1=O (centres undefined),-6.9*,23,0.2,7,11,0.059*
Cc1nc(-c2ccc(Cl)cc2)sc1C1(C)CC(c2cccc([N+](=O)[O-])c2)=NO1 (centres undefined),.,.,1,.,-9,.
O=C(CN1C(=O)/C(=C\c2ccc(F)cc2)Oc2ccccc21)N1CCN(c2ccccn2)CC1,0.43,-2,-0.37,1,i,.

# Source: PubChem (several laboratories)
